CHT PAM: allosteric activators of human choline transporter CHT; AID 488977; 310,000 compounds, 0.49% hits; Q9GZV3; CHT-expressing cells, membrane potential dye, choline EC20; stronger effect = higher value; LV-AA mutant CHT in HEK293 cells; B-score at 10 µM;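 active = initial fluorescence not abnormally high and integrated response B-score, plate-corrected, over 3 SD above library mean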
CHT inh: inhibitors of human choline transporter CHT | CHT-expressing cells, membrane potential dye, choline response; stronger effect = lower value | B-score at 10 µM | 310,000 compounds, 0.86% hits;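 active = B-score over 3 SD under the library average, and starting fluorescence ratio not unusually high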;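 also: choline stimulus applied at its EC90 after an EC20 pre-addition; B-score computed on integrated fluorescence ratio after choline addition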
PKA-R1A act: activates the PKA-R1A holoenzyme complex | P00514+P68181 | activation, % at 11.4 µM | PKA-R1A dissociation, Cy5-IP20 fluorescence polarization; scaled: DMSO 0%, 113 µM cGMP 100% | 340,000 compounds, 0.083% hits | AID 504707;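 active = percent activation above the mean of all tested compounds plus 3 SD, cut at about 19% in these data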;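 also: higher means more PKAc released from R1A so a rise in polarization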
PKA-R2B act: activates the human PKA-R2B holoenzyme complex; P22694+P31323; PKA-R2B holoenzyme dissociation, Cy5-IP20 fluorescence polarization; R2B truncated from residue 108, S112A mutant; 0% DMSO only, 100% 113 µM cGMP; activation, % at 11.4 µM; 340,000 compounds, 0.079% hits;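 active = activation above a cutoff set at the mean over all compounds plus 3 SD, cut at about 18% in these data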;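 also: higher means more holoenzyme dissociation and a rise in polarization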
TMEM16A inh: inhibitors of mouse TMEM16A calcium-activated chloride channel; Q8BHY3; HEK293 TMEM16A/YFP iodide influx fluorescence, ionomycin; normalized B-score (activity score, 25-100; higher = stronger inhibition) at 10 µM; 310,000 compounds, 1.2% hits; AID 588511;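 active = ratio plate-corrected score three or more library SD toward inhibition, starting fluorescence score within five deviations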;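 also: score derived from kinetic fluorescence span divided by baseline fluorescence per well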
Target sequence (Q8BHY3 whole entry, looked up): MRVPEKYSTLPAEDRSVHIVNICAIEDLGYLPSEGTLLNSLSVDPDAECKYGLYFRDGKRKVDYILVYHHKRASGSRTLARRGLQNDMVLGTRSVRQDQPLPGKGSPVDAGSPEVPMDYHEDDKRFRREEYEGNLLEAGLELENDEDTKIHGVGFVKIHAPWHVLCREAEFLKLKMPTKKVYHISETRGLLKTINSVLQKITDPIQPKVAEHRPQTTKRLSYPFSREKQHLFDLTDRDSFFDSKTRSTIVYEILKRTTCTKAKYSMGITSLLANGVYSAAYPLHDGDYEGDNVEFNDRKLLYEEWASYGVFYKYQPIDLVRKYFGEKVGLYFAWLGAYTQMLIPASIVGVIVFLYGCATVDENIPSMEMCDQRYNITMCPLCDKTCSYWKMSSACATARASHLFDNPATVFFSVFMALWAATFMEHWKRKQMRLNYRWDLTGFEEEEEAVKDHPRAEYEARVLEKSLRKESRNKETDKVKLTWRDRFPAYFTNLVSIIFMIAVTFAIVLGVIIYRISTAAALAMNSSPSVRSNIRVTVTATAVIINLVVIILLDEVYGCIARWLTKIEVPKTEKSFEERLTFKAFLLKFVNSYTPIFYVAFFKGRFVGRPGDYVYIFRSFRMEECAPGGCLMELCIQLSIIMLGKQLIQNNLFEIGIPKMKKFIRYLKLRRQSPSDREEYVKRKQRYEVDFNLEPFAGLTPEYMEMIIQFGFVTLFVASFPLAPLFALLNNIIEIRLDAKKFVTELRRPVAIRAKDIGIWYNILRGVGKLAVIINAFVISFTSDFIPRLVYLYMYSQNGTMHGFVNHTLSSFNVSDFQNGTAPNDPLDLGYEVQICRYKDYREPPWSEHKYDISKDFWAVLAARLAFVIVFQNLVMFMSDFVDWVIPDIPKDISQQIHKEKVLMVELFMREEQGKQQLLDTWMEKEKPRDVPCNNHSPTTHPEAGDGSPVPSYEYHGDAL
TMEM16A act: activators or potentiators of mouse TMEM16A chloride channel. Q8BHY3. HEK293 TMEM16A/YFP-H148Q/I152L, iodide quench fluorescence; stronger effect = lower value. B-score at 10 µM. 340,000 compounds, 0.3% hits. AID 623877;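 active = fluorescence-ratio B-score plate-corrected deviation score at least 3 library SD below zero, with starting fluorescence score within 5 deviations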;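 also: channel opened by trigger with iodide after compound preincubation; score built on the fluorescence ratio of max minus min over baseline; more negative score means more quench and so TMEM16A activation or potentiation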
Numbers without * were called inactive; i = inactive; . = not tested or not shown; ! = not confirmed by another sample. Sampled rows, rich in hits. Any-hit rate of the full collection: about 2.5%.

SMILES | CHT PAM | CHT inh | PKA-R1A act | PKA-R2B act | TMEM16A inh | TMEM16A act
Cc1cccc(NC(=O)c2nc[nH]c2C(=O)NCC(=O)OC(C)(C)C)c1 | i | i | -1 | 13 | i | i
O=C(COc1ccc2ccccc2c1)Nc1ccc(Cc2ccncc2)cc1 | i | i | -7 | -9 | i | i
Cc1cc(NC(=O)Cc2ccccc2)c2ccccc2n1 | i | i | -7 | -5 | 25* | i
Cc1ccc(-n2c(C)nn(CC3CC3)c2=O)cc1 | i | i | -13 | 7 | i | i
C=CCC[C@@H](Cc1ccc(F)cc1)C(=O)OC[C@@H](Cc1c[nH]c2ccccc12)NC(=O)[C@H](CC=C)CC(=O)N[C@H](CO)Cc1ccccc1 | . | . | -1 | -1 | . | i
COc1cc(C2CC(=O)N(c3ccc(C)cc3)C(=O)C2)cc(OC)c1OC | i | i | 4 | 4 | i | i
O=C(C1=C[C@H](C2CC2)C[C@H](OCc2ccc(CO)cc2)O1)N1CCN(Cc2ccc3c(c2)OCO3)CC1 | i | -5.3* | -5 | -3 | i | i
CCCC(=O)N1CCN(c2ccc(NC(=O)c3cc4ccccc4o3)cc2Cl)CC1 | i | -7.4* | -11 | -4 | 100* | i
CC1CCN(C(=O)COC(=O)c2ccc3c(c2)C(=O)N(Cc2ccco2)C3=O)CC1 | . | . | -6 | -3 | . | i
CC(OC(=O)c1oc2ccccc2c1COc1ccccc1)C(N)=O (centres undefined) | i | i | 6 | -6 | i | i
CC[C@H](C)/C=C/C1=CC2=C(Cl)C(=O)[C@@]3(C)OC(=O)C(C(=O)[C@H](C)[C@@H](C)O)=C3C2=CO1 | i | i | -1 | -6 | 25* | i
Cc1nnc(SCC2=C(C(=O)O)N3C(=O)[C@@H](NC(=O)Cn4cnnn4)[C@H]3SC2)s1 | i | i | 7 | -1 | 100*! | i
COc1cc(/C=C2\S/C(=N/S(=O)(=O)c3ccc(C)cc3)NC2=O)c([N+](=O)[O-])cc1OC | i | -7.4* | 1 | -6 | i | i
Cc1[nH]n(-c2ccccc2)c(=O)c1N=Nc1ccc2c(c1)OCCO2 | i | i | 7 | -2 | i | i
O=C(NC1CCCCC1)C(c1ccco1)N(C(=O)C(F)(F)F)C1CC1 (centres undefined) | i | i | -6 | -7 | i | -5.9*
O=C(N/N=C/c1cc(Cl)cc(Cl)c1O)c1ccncc1 | i | i | -17 | 1 | i | -8.8*
C(=C\c1sc(Nc2ccccc2)n[n+]1-c1ccccc1)/c1ccccc1 | . | . | -10 | 3 | . | -8.9*
O=C(CN1C(=O)c2cccc([N+](=O)[O-])c2C1=O)N1CCN(S(=O)(=O)c2ccccc2)CC1 | . | . | 5 | 1 | . | i
Nc1c2c(nc3ccccc13)N(c1ccccc1)CC2 | i | i | -7 | -13 | i | i
CCOc1ccc(CNc2ccc(S(N)(=O)=O)cc2)cc1 | i | i | 6 | 1 | i | -5.1*
COC(=O)Cc1ccc(NC(=O)c2ccc(C(C)(C)C)cc2)cc1 | i | i | -6 | -6 | 100* | i
COC1=CC(=O)C(O)=C(CCCCCCC/C=C/CCCCCCCC2=C(O)C(=O)C=C(OC)C2=O)C1=O | i | i | -12 | -4 | 100* | i
COC(=O)C(C)Sc1nc2c(c(=O)n(C)c(=O)n2C)n1CCC(C)C (centres undefined) | i | i | 0 | 2 | i | i
Cc1ccc([C@@H]2CC=C(C(=O)O)[C@H](c3ccccc3F)N2S(=O)(=O)c2ccc(C)cc2)cc1 | i | i | -13 | -2 | i | -24*
O=C(CN(Cc1ccco1)Cc1cccs1)N1CCN(S(=O)(=O)c2cccc(F)c2)CC1 | . | . | -7 | 1 | . | i
SMILES | CHT PAM | CHT inh | PKA-R1A act | PKA-R2B act | TMEM16A inh | TMEM16A act
O=C1NC2(CCCCC2)C(=O)N1c1cccc(Cl)c1 | i | i | 9 | -3 | i | i
CCCCn1c(N)c(N(CC(C)C)C(=O)Cc2ccc(S(=O)(=O)N3CCOCC3)s2)c(=O)[nH]c1=O | . | . | 3 | 17 | . | -7.5*
COc1ccc(-c2csc(NC(=O)c3ccc(OCC(=O)N4CCOCC4)c(OC)c3)n2)cc1 | i | i | -6 | -6 | 100* | i
O=C1Nc2ccccc2C(=O)N2[C@H](c3cccc(Br)c3)[C@@H]3C(=O)N(Cc4ccccc4)C(=O)[C@@H]3[C@H]12 | i | i | 2 | 7 | i | -7.1*
CC[C@H](C)[C@H]1CNC(=S)N1CC1CCN(CCC23CC4CC(CC(C4)C2)C3)CC1 | . | . | 0 | -12 | . | .
COCCn1c(C)cc(C(=O)CSc2ccc3ccccc3n2)c1C | i | i | 2 | -13 | 25* | i
O=C(CCCn1c(=O)[nH]c2cc(Cl)ccc2c1=O)NC1CCCCCC1 | i | i | 3 | 0 | 25* | i
CC1=NN(c2ccccc2)C(=O)C1C=Nc1ccccc1O (centres undefined) | i | -5.2* | 7 | -1 | i | i
COc1ccccc1C(=O)N1CCN(Cc2ccc3c(c2)OCO3)CC1 | i | i | 1 | -13 | i | -14*
Cc1ccc(S(=O)(=O)N2[C@@H](c3ccccc3F)C(C(=O)O)=CC[C@H]2c2ccc(C(C)C)cc2)cc1 | i | i | -12 | 1 | 100* | i
O=C(NCC1CCCN1S(=O)(=O)c1cccs1)c1cccc(Cl)c1 (centres undefined) | i | i | 4 | -3 | i | i
COc1ccc(N(C(=O)Cc2cccs2)C(C(=O)NC2CCCCC2)c2cccn2C)cc1OC (centres undefined) | i | i | -19 | -13 | i | -5.4*
O=[N+]([O-])c1cccnc1S(=O)(=O)c1ccccc1 | i | i | 1 | -5 | i | i
O=S(=O)(c1ccc(OC(F)(F)F)cc1)N1CCC(O)(c2cccc(C(F)(F)F)c2)CC1 | i | i | -14 | 1 | 25* | i
Cc1ccccc1C(=O)Nc1nc(=S)ss1 | i | i | -11 | 0 | 100* | i
COc1ccccc1NS(=O)(=O)c1cc(NC(=O)c2sc3cc(Cl)ccc3c2Cl)ccc1C | i | i | -5 | -5 | i | i
O=C(OCn1ncc(Br)c(Br)c1=O)c1ccc(F)cc1 | i | -6.5* | 5 | -13 | i | i
COC(=O)C1(Cc2cc(-c3ccc(OC)cc3OC)no2)CCN(C(=O)OC(C)(C)C)CC1 | i | i | -1 | -8 | 25* | i
COc1ccc(C(=O)NNC(=S)NC(=O)c2cccs2)cc1 | i | i | -9 | -5 | i | i
COc1ccc(NC(=O)CCC(=O)c2cccs2)cc1S(=O)(=O)Nc1ccccc1Cl | i | i | -1 | -2 | i | i
O=C(Nc1ccc(Cl)cc1)Nc1ccccc1NS(=O)(=O)c1cccs1 | i | i | -3 | -10 | 100* | i

Screening data as filed in PubChem.
